According to the supplement of paper PMC8253809:
Where “and” joins values, the source holds several entries; their conditions need not be identical. Equal values may be shown once.

How the values were obtained:
Experiment in all cases: growth inhibition (% activity, log2 RLU normalised to DMSO / staurosporine); higher = more growth inhibition
Details in all cases: 33 µM
DIPGX29 = test system: DIPGX29 (H3.3 K27M diffuse intrinsic pontine glioma line)
Summary of the method: (§1)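 In triplicate, pHGG cell lines and H9-derived neural stem cells were treated for 7 days at 37 °C, 5% CO2 with approved drugs at a single final concentration of about 33 μM, added by pin tool. CellTiter-Glo luminescence, after log2 transformation, was normalised on each plate to % activity between solvent and positive control wells. Growth inhibition is reported as the median across replicates.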

DIPGX37 = test system: DIPGX37 (H3.3 K27M diffuse intrinsic pontine glioma line)
Summary of the method: as §1

DIPGX7 = test system: DIPGX7 (H3.3 K27M diffuse intrinsic pontine glioma line)
Summary of the method: as §1

DIPGX9 = test system: DIPGX9 (diffuse intrinsic pontine glioma line)
Summary of the method: as §1

HGGX39 = test system: HGGX39 (paediatric high-grade glioma line)
Summary of the method: as §1

HGGX6 = test system: HGGX6 (H3.3 G34R paediatric high-grade glioma line)
Summary of the method: as §1

HNSC = test system: HNSC
Summary of the method: as §1

SUDIPGIV = test system: SUDIPGIV (diffuse intrinsic pontine glioma line)
Summary of the method: as §1

SUDIPGVI = test system: SUDIPGVI (diffuse intrinsic pontine glioma line)
Summary of the method: as §1

SUDIPGXIII = test system: SUDIPGXIII (diffuse intrinsic pontine glioma line)
Summary of the method: as §1

| SMILES | growth inhibition (DIPGX29) | growth inhibition (DIPGX37) | growth inhibition (DIPGX7) | growth inhibition (DIPGX9) | growth inhibition (HGGX39) | growth inhibition (HGGX6) | growth inhibition (HNSC) | growth inhibition (SUDIPGIV) | growth inhibition (SUDIPGVI) | growth inhibition (SUDIPGXIII) |
| --- | --- | --- | --- | --- | --- | --- | --- | --- | --- | --- |
| CN(C/C=C/c1ccccc1)Cc1cccc2ccccc12 | 1.23% | -0.956% | -0.0716% | 1.9% | 1.84% | 2.12% | -1.49% | 0.156% | 1.27% | 0.316% |
| C[C@H]1[C@H](NC(=O)/C(=N\OC(C)(C)C(=O)O)c2csc(N)n2)C(=O)N1S(=O)(=O)O | 1.82% | 1.51% | 2.55% | 1.75% | 2.62% | 1.95% | 1.91% | 1.35% | 3.09% | 1.38% |
| Cc1ccc(C(=O)c2cc(O)c(O)c([N+](=O)[O-])c2)cc1 | -4.7% | -1.02% | -1.81% | -2.4% | -1.44% | -3.36% | 0.397% | -4.56% | -2.71% | 1.37% |
| O=C(N/N=C/c1ccc([N+](=O)[O-])o1)c1ccc(O)cc1 | 6.1% | 2.69% | 4.79% | 5.76% | 11% | 4.58% | 17.4% | 18.5% | 13.9% | 2.98% |
| CCCCCCCCCCCCCCCCO | -0.933% | 2.94% | 1.65% | 1.02% | 2.94% | -1.64% | 11.6% | 2.42% | 0.249% | 1.46% |
| NC[C@@H]1O[C@H](O[C@H]2[C@@H](O)[C@H](O[C@@H]3[C@@H](O)[C@H](N)C[C@H](N)[C@H]3O[C@H]3O[C@H](CN)[C@@H](O)[C@H](O)[C@H]3N)O[C@@H]2CO)[C@H](N)[C@@H](O)[C@@H]1O | 0.966% | 0.68% | 1.55% | 0.402% | 2.24% | -1.34% | 20.2% | 2.53% | -6.55% | -0.235% |
| CNS(=O)(=O)CCc1ccc2[nH]cc(C3CCN(C)CC3)c2c1 | 0.0879% | 3.2% | 0.944% | 1.8% | 1.37% | -0.244% | 1.62% | 1.09% | 2.79% | -1.47% |
| Cc1ccccc1C(OCCN(C)C)c1ccccc1 (stereo not given) | -0.515% | 0.826% | -0.00592% | 1.44% | 2.28% | 1.66% | -1.91% | 0.0322% | 0.905% | 1.58% |
| CCN(Cc1ccncc1)C(=O)C(CO)c1ccccc1 (stereo not given) | -2.54% | -1.96% | -1.34% | -0.78% | -1.19% | 0.149% | -4.87% | -1.01% | -0.507% | -1.24% |
| O=C(C[S+]([O-])Cc1ccco1)NC/C=C\COc1cc(CN2CCCCC2)ccn1 (stereo not given) | -1.37% | -2.72% | 0.0817% | -0.604% | -0.28% | 0.0479% | -2.82% | -2.24% | -1.66% | -2.4% |
| N[C@@H]1CONC1=O | 1.31% | -0.333% | 0.738% | 1.4% | 0.732% | 0.485% | -0.391% | -1.17% | 1.19% | 1.03% |
| CO[C@H]1/C=C/O[C@@]2(C)Oc3c(C)c(O)c4c(O)c(c5c(nc6cc(C)ccn65)c4c3C2=O)NC(=O)/C(C)=C\C=C\[C@H](C)[C@H](O)[C@@H](C)[C@@H](O)[C@@H](C)[C@H](OC(C)=O)[C@@H]1C | -0.23% | 1.09% | 0.284% | 1.81% | 1.27% | 1.5% | 0.942% | -1.07% | 1.39% | -1.05% |
| COc1cc(/C=C/C(=O)N2CCN(CC(=O)N3CCCC3)CC2)cc(OC)c1OC | -0.327% | 0.826% | -0.108% | -0.784% | 0.66% | -2.67% | 17.5% | 0.556% | -3.03% | -1.16% |
| NCCCCCC(=O)O | 0.867% | 2.56% | 2.76% | 1.09% | 2.5% | 4.7% | 0.436% | 1.23% | 0.903% | -1.64% |
| CC1=C(C(=O)OC(C)C)C(c2cccc([N+](=O)[O-])c2)C(C(=O)OC2CN(C(c3ccccc3)c3ccccc3)C2)=C(N)N1 (stereo not given) | 9.28% | 5.94% | 22.2% | 3.53% | 13.3% | 15.6% | 58% | 14.3% | 27.2% | 11.7% |
| C[C@@H](O)[C@H]1C(=O)N2C(C(=O)O)=C(S[C@@H]3CN[C@H](C(=O)N(C)C)C3)[C@H](C)[C@H]12 | -2.93% | 0.205% | -1.37% | -0.242% | -2.33% | -3.05% | 4.4% | -2.08% | -2.04% | 0.717% |
| CCn1cc(C(=O)O)c(=O)c2cc(F)c(N3CCN(C)CC3)cc21 | 0.946% | 0.351% | 1.65% | 1.44% | 2.84% | 0.565% | 3.22% | 1.47% | 1.27% | 1.57% |
| CC[C@@H](CO)NCCN[C@@H](CC)CO | -4.2% | -0.485% | -2.38% | -2.09% | -0.115% | -2.97% | -1.6% | -3.04% | -1.42% | -0.832% |

| SMILES | growth inhibition (DIPGX29) | growth inhibition (DIPGX37) | growth inhibition (DIPGX7) | growth inhibition (DIPGX9) | growth inhibition (HGGX39) | growth inhibition (HGGX6) | growth inhibition (HNSC) | growth inhibition (SUDIPGIV) | growth inhibition (SUDIPGVI) | growth inhibition (SUDIPGXIII) |
| --- | --- | --- | --- | --- | --- | --- | --- | --- | --- | --- |
| Nc1nc2n[nH]nc2c(=O)[nH]1 | 14.5% | 13.2% | 14.4% | 22.6% | 17.5% | 13.7% | 56.2% | 32.2% | 1.16% | 1.25% |
| CCOc1nc2cccc(C(=O)O)c2n1Cc1ccc(-c2ccccc2-c2noc(=O)[nH]2)cc1 | -0.219% | 0.379% | 0.841% | 0.153% | 0.215% | -1.71% | 0.888% | -0.526% | 1.43% | -1.07% |
| C#CC1(O)CC[C@H]2[C@@H]3CCC4=CC(=O)CC[C@@H]4[C@H]3CC[C@@]21CC (stereo not given in full) | -0.0424% | 0.475% | -1.66% | 0.691% | 0.0435% | 0.889% | -0.272% | -0.687% | 1.24% | 1.03% |
| CNC1CCCN(c2c(F)cc3c(=O)c(C(=O)O)cn(C4CC4)c3c2OC)C1 (stereo not given) | -0.899% | 0.515% | -0.411% | 1.06% | 0.742% | 1.27% | -1.65% | -0.11% | -0.677% | 0.279% |
| CN(C)CC/C=C1/c2ccccc2Sc2ccc(Cl)cc21 | -0.186% | 0.387% | 0.793% | 0.131% | 0.989% | 2.17% | -1.13% | -1.17% | -0.358% | -1.03% |
| Cc1ccnc(NS(=O)(=O)c2ccc(N)cc2)n1 | 0.307% | 1.2% | -0.936% | 0.0876% | 1.13% | -0.277% | -0.552% | 0.606% | 0.117% | 1.12% |
| O=C(O)CCCN1CCC(O[C@@H](c2ccc(Cl)cc2)c2ccccn2)CC1 | -0.326% | 0.504% | -0.839% | -1.86% | 0.636% | -0.646% | -1.58% | -0.161% | 0.268% | 0.355% |
| CC(C)OC(=O)OCOP(=O)(CO[C@H](C)Cn1cnc2c(N)ncnc21)OCOC(=O)OC(C)C | -0.149% | -0.362% | 0.933% | 1.84% | 4.93% | 2.27% | 0.819% | 0.684% | 0.813% | 1.94% |
| CC(C)(C)CC(C)(C)c1ccc(OCCOCC[N+](C)(C)Cc2ccccc2)cc1 | 65.1% | 71.8% | 69% | 43.5% | 64.3% | 43.9% | 82.7% | 47.1% | 64.5% | 73.4% |
| CCCN[C@H]1CCc2nc(N)sc2C1 | -1.19% and -0.0554% | -0.814% and -5.15% | -0.691% and -0.331% | -0.203% and -1.15% | -0.555% and -2.37% | 3.71% and 0.0769% | -2.69% and 0.0733% | -0.717% and -1.61% | -0.616% and -4.53% | -6.77% and -0.361% |
| NC(=O)N1c2ccccc2CC(=O)c2ccccc21 | -3.02% | -1.81% | -2.16% | -3.17% | -2.13% | -4.21% | -3.92% | -3.93% | -1.28% | -0.579% |
| CN(C)c1cc(NC(=O)CNC(C)(C)C)c(O)c2c1CC1CC3C(N(C)C)C(=O)C(C(N)=O)=C(O)C3(O)C(=O)C1=C2O (stereo not given) | -2.13% | -0.102% | -0.656% | -1.41% | -1.33% | -2.33% | -2.93% | -2.9% | -1.89% | 0.694% |
| CC(=O)Oc1ccc(C(c2ccc(OC(C)=O)cc2)c2ccccn2)cc1 | 2.78% | 3.71% | 5.33% | 8.29% | 20.8% | 3.52% | 4.99% | 18.7% | 3.8% | 5.98% |
| CCN1CCN(c2cc3c(cc2F)c(=O)c(C(=O)O)cn3C2CC2)CC1 | -0.107% | 1.21% | 0.805% | 1.48% | 4.31% | -0.135% | 1.17% | 1.5% | 1.16% | -0.234% |
| C[C@@H]1[C@H](O)[C@@H](C)/C=C/C=C/C=C/C=C/C=C/C=C/C=C/[C@H](O[C@@H]2O[C@H](C)[C@@H](O)[C@H](N)[C@@H]2O)C[C@@H]2O[C@](O)(C[C@@H](O)C[C@@H](O)[C@H](O)CC[C@@H](O)C[C@@H](O)CC(=O)O[C@H]1C)C[C@H](O)[C@H]2C(=O)O | 1.5% | 0.689% | 0.985% | 2.51% | 1.45% | 3.13% | 2.79% | -0.529% | 0.154% | 1.88% |
| CC1(C)O[C@@H]2[C@@H](CO[C@@]3(COS(N)(=O)=O)OC(C)(C)O[C@@H]23)O1 | -3.02% | -1.66% | -1.31% | -2.57% | -2.13% | -3.4% | -3.88% | -3.39% | -3.08% | -0.599% |
| CCC[C@@H]1C[C@@H](C(=O)N[C@@H]([C@H]2O[C@H](SC)[C@H](OP(=O)(O)O)[C@@H](O)[C@H]2O)[C@H](C)Cl)N(C)C1 | -4.37% | -1.53% | -1.72% | -1.01% | -2.23% | -2.46% | 3.42% | -1.74% | -2.75% | 0.327% |
| CCC(=O)OCC(=O)[C@@]1(OC(=O)CC)[C@@H](C)C[C@H]2[C@@H]3CCC4=CC(=O)C=C[C@]4(C)[C@@]3(F)[C@@H](O)C[C@@]21C | 0.0157% | 2.23% | 0.0573% | 4.05% | 3.08% | 1.77% | -4.87% | -0.108% | 0.781% | 1.98% |
